Test results as given in PubChem BioAssay.
Results filed as inconclusive are left out. Calls of active or inactive are those of the source.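 Rule for the calls, unless noted: active = binding below the plate cutoff, the plate median minus 3 SD, with a reading above zero; inconclusive = below the plate cutoff but reading exactly zero; inactive = the rest.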

Assays:
[1] = yeast TOR pathway RPL19A-GFP modulators, primary screen, cell-based, S. cerevisiae, multiplex flow cytometry (AID 1862; in the data active = percent of DMSO control GFP below about 86%;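 note: lower values mimic rapamycin by blocking the RPL19A rise seen in DMSO cells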); conditions: S. cerevisiae RPL19A-GFP strain, flow cytometry fluorescence, 3 h; at 10 µM; stronger effect = lower value
[2] = modulators of MEP2-GFP levels in yeast, primary screen, S. cerevisiae, multiplex flow cytometry (AID 1867;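 active = GFP response, as percent of the DMSO control, above the screen-wide mean plus 3 SD, about 139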;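 note: median GFP channel fluorescence of barcode-gated MEP2-GFP cells measured by flow cytometry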); conditions: S. cerevisiae MEP2-GFP strain, 3 h, at 10 µM, stronger effect = higher value, 100% means same as DMSO wells
[3] = modulators of CIT2-GFP expression in yeast, primary screen, S. cerevisiae, GFP fusion, multiplex flow cytometry (AID 1870;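 active = percent response above a set limit, the screen-wide mean plus 3 SD, cut at about 130% in these data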;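 note: barcoded CIT2-GFP strain pooled with four other GFP strains with rapamycin as positive control; median GFP fluorescence per well over plate mean of DMSO wells so 100% = DMSO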); conditions: 3 h, at 10 µM, stronger effect = higher value
[4] = modulators of LAP4-GFP expression in yeast, primary screen, S. cerevisiae, multiplex flow cytometry (AID 1873;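 active = GFP signal, as percent of the solvent control, above the screen mean plus 3 SD, about 149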); conditions: 3 h, at 10 µM, stronger effect = higher value
[5] = modulators of AGP1-GFP expression in yeast TOR pathway, primary screen, cell-based, multiplex flow cytometry, S. cerevisiae (AID 1887;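 active = GFP signal above the screen-wide mean plus 3 SD, that is over about 124.5% of the solvent control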;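 note: AGP1-GFP fusion strain of S. cerevisiae within a five-strain barcoded multiplex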); conditions: 3 h, at 10 µM, stronger effect = higher value
[6] = inhibitors of CD8+ T cell-vesicle binding, pilot screen, LFA-1/ICAM-1 modulator project, MLPCN validation set, flow cytometry (AID 2523;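 active = response below a set limit, under 55% cells CD8-positive and vesicle-bound, and CD8 cells' 90th-percentile brightness under 279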;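 for vesicle binding response: mean PE anti-B7-1 fluorescence of CD8+ cells relative to row control; 100% = QL9-loaded vesicles with DMSO vehicle in the same plate row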); conditions: 2C mouse CD8+ T cells, at 7 µM, stronger effect = lower value; double positive events: measured here: CD8+/vesicle+ event percentage
[7] = molecular target: Integrin beta-1 (Homo sapiens) + Integrin alpha-4 (Homo sapiens) (UniProt P13612+P05556); experiment: inhibition of HUTS-21 binding to VLA-4, pilot screen, VLA-4 allosteric modulator project, U937 cells, HUTS-21 mAb, flow cytometry, validation set (AID 2674;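 active = inhibition above 50%, about 3 SD of the validation set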;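 note: antibody binding induced by the VLA-4 ligand LDV present at three times its Kd; 0% = LDV ligand with antibody and no compound and 100% = antibody without LDV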); conditions: HUTS-21 LIBS mAb binding, at 6.7 µM, stronger effect = higher value, binding induced by LDV ligand
[8] = superoxide lowering in aged yeast cells, pilot screen, validation compound set (AID 2706;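 active = superoxide response below 65% of plate, a cut near 3 SD across the whole screen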;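 note: yeast exposed to compound for one week at 30 degrees C before staining; 100% = mean of all compound wells on the same plate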); conditions: S. cerevisiae aging, superoxide DHE fluorescence; at 10 µM, stronger effect = lower value
[9] = molecular target: Beta-adrenergic receptor kinase 1 (Homo sapiens) (UniProt P25098); experiment: GRK2 binders displacing RNA aptamer, biochemical, validation, human GRK2, bead flow cytometry (AID 488806;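 active = aptamer binding inhibition above 30%, about 3 SD of noise from non-fluorescent compounds; inactive = inhibition at or below 30%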); conditions: bead-bound GRK2, FAM-aptamer displacement, at 10 µM, stronger effect = higher value
[10] = molecular target: Beta-2 adrenergic receptor (Homo sapiens) (UniProt P07550); experiment: beta2AR agonists driving receptor internalization, pilot screen, cell-based, FAP fluorogen, flow cytometry, validation set (AID 504459;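 active = percent response above 42, roughly 3 SD of non-fluorescent test compounds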;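 note: agonist-driven loss of surface beta2AR via internalization measured by FAP dye flow cytometry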); conditions: Am2.2-beta2AR cells, FAP surface receptor flow cytometry; at 10 µM; stronger effect = higher value
[11] = yeast V-ATPase proton transport modulators, S. cerevisiae, pHLuorin, HTS validation (AID 504600; in the data active = response above about 15%;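 note: plate controls were DMSO for no effect and reference compound for full effect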); conditions: S. cerevisiae pHLuorin cytosolic pH, at 10 µM, stronger effect = higher value
[12] = test system: anti-desmoglein-3 scFv antibody binding to human DSG3; experiment: inhibitors of anti-DSG3 scFv binding to DSG3, pilot screen, biochemical, validation compound set, bead-based, flow cytometry (AID 588368); conditions: Protein G beads, DSG3-Fc, scFv-GFP binding, at 10 µM, stronger effect = lower value;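 note: signal is the median channel fluorescence of bead-bound GFP antibody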
[13] = inhibitors of fungal efflux pumps CDR1, CDR2, MDR1, pilot screen, validation compound set, multiplex, phenotypic (AID 588506;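 active = efflux inhibition above 0.42, the validation set average plus 4 SD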;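 note: Nile Red retained in cells so higher fluorescence means more efflux inhibition; 0 = negative control wells and 1 = enniatin B 25 µM full block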); conditions: S. cerevisiae pump-expressing triplex, Nile Red efflux flow cytometry; at 10 µM; stronger effect = higher value; the pumps come from Candida albicans
[14] = molecular target: ATP-binding cassette sub-family B member 6 (Homo sapiens) (UniProt Q9NP58); experiment: ABCB6 transporter inhibitors, pilot screen, K562-ABCB6 cells, flow cytometry, validation set (AID 588550;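 active = inhibition above the screen-wide mean plus 3 SD, about 51%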;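 note: 0% = DMSO wells and 100% = benzethonium chloride 70 µM positive control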); conditions: K562-ABCB6 porphyrin accumulation, 1 h, at 10 µM, stronger effect = higher value
[15] = promoters of myeloid differentiation in arrested cells, primary screen, cell-based, GFP/MAC1 double positive, flow cytometry, validation set (AID 588685;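 active = differentiation response of at least 50%, scaled between solvent and reference control, from cells with both markers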;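 note: compound exposure lasts four days before antibody staining and flow analysis; 0% = DMSO wells and 100% = 5 µM fulvestrant positive control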); conditions: ER-HoxA9 marrow cells, stronger effect = higher value, normalized: vehicle 0, fulvestrant 100
[16] = molecular target: AP-2 complex subunit beta (Homo sapiens) (UniProt P63010); experiment: inhibitors of arrestin peptide binding to AP2, pilot screen, biochemical, validation set, GST-AP2 beads, flow cytometry (AID 504541;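 active = inhibition above 54%, about 3 SD of non-fluorescent compounds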;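 note: AP2 carries R879A mutation and is captured from E. coli lysate; bead-bound FITC arrestin peptide fluorescence measuring arrestin peptide binding to AP2; 0% = DMSO wells and 100% = excess unlabeled arrestin peptide control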); conditions: FITC arrestin peptide, at 10 µM, stronger effect = higher value, AP2 beta2 appendage fragment, R879A mutant
Sequence of AP-2 complex subunit beta (Homo sapiens) (P63010 whole entry, looked up, the tested form may be a part, one chain of several): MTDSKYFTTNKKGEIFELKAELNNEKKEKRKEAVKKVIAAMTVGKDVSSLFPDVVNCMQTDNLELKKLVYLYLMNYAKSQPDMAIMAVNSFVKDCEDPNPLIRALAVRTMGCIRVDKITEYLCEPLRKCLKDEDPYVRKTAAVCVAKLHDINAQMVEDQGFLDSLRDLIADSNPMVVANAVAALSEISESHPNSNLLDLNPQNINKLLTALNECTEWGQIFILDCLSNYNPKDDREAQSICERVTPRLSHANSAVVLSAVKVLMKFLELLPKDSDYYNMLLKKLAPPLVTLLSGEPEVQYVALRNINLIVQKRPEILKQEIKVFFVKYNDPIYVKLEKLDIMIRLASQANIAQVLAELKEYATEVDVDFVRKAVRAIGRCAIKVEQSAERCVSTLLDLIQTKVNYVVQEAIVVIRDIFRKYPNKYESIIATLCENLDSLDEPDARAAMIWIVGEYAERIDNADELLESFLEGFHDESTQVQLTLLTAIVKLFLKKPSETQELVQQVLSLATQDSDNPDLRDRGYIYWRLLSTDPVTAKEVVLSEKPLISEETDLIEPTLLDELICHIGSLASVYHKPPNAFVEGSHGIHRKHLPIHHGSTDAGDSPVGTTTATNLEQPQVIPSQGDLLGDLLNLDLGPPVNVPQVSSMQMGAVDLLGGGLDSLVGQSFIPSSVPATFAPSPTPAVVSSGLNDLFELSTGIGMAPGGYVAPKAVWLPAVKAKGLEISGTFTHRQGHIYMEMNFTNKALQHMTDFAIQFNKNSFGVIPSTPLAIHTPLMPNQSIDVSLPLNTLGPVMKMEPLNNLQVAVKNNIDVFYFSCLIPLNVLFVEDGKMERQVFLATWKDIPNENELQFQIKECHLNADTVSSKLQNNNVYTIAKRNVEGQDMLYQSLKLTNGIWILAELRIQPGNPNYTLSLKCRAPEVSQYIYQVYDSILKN

Sequence of Beta-2 adrenergic receptor (Homo sapiens) (P07550 whole entry, looked up): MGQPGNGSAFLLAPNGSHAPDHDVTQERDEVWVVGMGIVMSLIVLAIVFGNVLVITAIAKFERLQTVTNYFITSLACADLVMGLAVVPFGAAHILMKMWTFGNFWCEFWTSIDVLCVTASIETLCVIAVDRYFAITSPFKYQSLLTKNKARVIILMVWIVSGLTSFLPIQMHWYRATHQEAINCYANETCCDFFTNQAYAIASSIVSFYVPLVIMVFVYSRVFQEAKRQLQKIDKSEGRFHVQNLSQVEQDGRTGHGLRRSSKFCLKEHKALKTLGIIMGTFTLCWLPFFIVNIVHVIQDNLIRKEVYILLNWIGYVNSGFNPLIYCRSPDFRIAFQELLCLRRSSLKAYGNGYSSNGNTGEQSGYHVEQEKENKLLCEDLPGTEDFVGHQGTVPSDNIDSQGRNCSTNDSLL
Sequence of ATP-binding cassette sub-family B member 6 (Homo sapiens) (Q9NP58 whole entry, looked up): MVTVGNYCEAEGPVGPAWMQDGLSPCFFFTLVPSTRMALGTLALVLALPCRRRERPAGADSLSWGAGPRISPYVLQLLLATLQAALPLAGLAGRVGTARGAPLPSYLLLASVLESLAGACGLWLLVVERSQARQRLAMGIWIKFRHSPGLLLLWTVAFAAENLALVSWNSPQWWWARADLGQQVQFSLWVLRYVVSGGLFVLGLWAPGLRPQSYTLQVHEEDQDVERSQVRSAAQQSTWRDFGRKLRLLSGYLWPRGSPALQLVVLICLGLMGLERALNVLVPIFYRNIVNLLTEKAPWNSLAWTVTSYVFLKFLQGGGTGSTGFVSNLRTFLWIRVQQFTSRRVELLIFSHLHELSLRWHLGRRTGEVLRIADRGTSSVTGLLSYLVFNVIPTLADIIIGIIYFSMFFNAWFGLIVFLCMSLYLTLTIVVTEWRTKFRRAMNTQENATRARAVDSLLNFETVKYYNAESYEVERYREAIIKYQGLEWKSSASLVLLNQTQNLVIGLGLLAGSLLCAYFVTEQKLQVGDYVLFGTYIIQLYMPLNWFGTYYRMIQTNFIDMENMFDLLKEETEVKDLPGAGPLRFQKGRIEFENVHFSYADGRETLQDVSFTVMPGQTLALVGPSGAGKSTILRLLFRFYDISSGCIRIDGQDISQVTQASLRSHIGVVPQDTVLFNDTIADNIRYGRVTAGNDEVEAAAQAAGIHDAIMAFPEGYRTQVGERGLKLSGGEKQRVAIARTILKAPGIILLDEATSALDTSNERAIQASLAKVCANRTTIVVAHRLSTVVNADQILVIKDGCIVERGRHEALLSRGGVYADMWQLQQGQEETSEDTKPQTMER
Sequence of Integrin beta-1 (Homo sapiens) + Integrin alpha-4 (Homo sapiens) (P05556 whole entry, looked up): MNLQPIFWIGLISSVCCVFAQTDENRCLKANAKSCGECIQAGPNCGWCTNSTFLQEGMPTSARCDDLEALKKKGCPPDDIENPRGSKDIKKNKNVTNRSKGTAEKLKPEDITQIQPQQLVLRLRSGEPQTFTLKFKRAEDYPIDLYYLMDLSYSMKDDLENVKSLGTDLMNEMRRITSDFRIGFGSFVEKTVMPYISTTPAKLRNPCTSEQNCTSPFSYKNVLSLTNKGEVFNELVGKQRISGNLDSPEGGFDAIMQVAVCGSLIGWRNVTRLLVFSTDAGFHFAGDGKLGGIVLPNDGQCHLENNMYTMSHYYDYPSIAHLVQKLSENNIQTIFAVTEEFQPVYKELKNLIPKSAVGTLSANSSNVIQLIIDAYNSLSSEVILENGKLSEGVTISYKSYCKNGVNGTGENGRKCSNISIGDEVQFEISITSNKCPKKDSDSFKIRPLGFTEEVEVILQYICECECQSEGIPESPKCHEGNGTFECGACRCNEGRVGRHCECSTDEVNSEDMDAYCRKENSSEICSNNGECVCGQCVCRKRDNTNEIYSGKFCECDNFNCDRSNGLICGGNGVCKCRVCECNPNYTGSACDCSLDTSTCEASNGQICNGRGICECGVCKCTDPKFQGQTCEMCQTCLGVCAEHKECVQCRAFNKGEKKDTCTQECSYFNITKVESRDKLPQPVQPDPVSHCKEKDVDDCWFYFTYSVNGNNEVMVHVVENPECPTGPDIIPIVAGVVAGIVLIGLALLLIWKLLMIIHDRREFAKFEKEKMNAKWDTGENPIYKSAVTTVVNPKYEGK
Sequence of Integrin beta-1 (Homo sapiens) + Integrin alpha-4 (Homo sapiens) (P13612 whole entry, looked up): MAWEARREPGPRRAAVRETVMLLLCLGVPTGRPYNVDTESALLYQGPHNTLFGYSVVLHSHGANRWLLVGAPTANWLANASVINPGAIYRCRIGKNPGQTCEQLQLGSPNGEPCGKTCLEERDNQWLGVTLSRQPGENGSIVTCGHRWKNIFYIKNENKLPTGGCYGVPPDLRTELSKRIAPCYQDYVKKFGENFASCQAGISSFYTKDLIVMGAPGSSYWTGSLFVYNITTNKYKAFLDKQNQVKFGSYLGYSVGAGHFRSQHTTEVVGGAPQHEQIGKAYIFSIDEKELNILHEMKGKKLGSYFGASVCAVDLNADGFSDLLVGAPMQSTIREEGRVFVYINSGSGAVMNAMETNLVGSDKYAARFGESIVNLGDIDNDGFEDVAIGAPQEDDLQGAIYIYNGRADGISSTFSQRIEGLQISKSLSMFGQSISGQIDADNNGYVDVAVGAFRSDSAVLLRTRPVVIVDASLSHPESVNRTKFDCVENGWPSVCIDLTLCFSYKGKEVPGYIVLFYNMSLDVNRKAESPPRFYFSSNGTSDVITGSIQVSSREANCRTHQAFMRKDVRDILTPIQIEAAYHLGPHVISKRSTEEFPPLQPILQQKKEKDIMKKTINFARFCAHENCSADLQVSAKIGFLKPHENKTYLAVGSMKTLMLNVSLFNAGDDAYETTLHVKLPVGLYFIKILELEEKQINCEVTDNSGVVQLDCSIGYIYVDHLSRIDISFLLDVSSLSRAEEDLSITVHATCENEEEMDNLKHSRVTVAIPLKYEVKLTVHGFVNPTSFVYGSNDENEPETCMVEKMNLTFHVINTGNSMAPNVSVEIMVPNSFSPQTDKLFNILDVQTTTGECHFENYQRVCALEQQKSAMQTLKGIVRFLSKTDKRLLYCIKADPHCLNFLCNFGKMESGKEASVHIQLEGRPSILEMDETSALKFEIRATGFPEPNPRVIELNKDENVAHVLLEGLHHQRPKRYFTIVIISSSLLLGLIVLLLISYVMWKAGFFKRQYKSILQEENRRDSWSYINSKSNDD
Sequence of Beta-adrenergic receptor kinase 1 (Homo sapiens) (P25098 whole entry, looked up): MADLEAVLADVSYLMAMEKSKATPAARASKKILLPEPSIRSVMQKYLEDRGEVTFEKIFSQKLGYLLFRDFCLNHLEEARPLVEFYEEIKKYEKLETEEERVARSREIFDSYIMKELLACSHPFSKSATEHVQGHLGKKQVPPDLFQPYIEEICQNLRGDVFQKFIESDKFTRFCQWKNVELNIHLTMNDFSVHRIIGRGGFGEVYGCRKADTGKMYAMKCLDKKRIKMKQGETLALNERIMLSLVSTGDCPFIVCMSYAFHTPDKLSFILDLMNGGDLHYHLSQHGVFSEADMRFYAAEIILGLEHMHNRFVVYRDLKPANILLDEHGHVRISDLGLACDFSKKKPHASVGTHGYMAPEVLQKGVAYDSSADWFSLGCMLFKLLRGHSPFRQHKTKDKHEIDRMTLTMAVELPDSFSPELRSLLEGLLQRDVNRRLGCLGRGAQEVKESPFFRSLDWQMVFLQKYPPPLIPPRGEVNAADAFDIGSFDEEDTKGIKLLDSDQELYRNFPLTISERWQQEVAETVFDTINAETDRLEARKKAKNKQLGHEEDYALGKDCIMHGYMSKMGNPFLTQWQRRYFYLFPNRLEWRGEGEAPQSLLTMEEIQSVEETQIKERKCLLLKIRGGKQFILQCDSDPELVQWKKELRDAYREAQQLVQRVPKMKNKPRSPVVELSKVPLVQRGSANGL

Nc1nc2ccc(OC(F)(F)F)cc2s1
inactive: percent of DMSO control GFP [1] 100% | GFP response vs DMSO [2] 99.9% | percent response of DMSO control [3] 99.3% | GFP response vs DMSO [4] 102% | GFP response, % of DMSO [5] 95.1% | vesicle binding response [6] 21.6% | inhibition [7] -0.31% | superoxide response (% of plate) [8] 94.9% | aptamer binding inhibition [9] 4% | response [10] 9.24% | response [11] 1.08% | binding (% of control) [12] 97.2% | efflux inhibition (fraction of control) [13] -0.41 | inhibition [14] 3% | differentiation response [15] 2.69%
57.4%: double positive events [6]

CC(C(=O)O)c1ccc(N2Cc3ccccc3C2=O)cc1 (stereo not given)
62.1%: double positive events [6]
inactive: percent of DMSO control GFP [1] 98.4% | GFP response vs DMSO [2] 103% | percent response of DMSO control [3] 93.9% | GFP response vs DMSO [4] 119% | GFP response, % of DMSO [5] 90.4% | vesicle binding response [6] 2350% | inhibition [7] -7.47% | superoxide response (% of plate) [8] 112% | aptamer binding inhibition [9] -4% | response [10] 3.47% | response [11] 0.33% | binding (% of control) [12] 107% | efflux inhibition (fraction of control) [13] -0.41 | inhibition [14] 1% | differentiation response [15] -1.12%

CC(=O)O[C@H]1CSC[C@H]1NC(=O)c1ccccc1
60.9%: double positive events [6]
inactive: percent of DMSO control GFP [1] 101% | GFP response vs DMSO [2] 91.8% | percent response of DMSO control [3] 106% | GFP response vs DMSO [4] 102% | GFP response, % of DMSO [5] 101% | vesicle binding response [6] 233% | inhibition [7] -7.7% | superoxide response (% of plate) [8] 104% | aptamer binding inhibition [9] -6% | inhibition [16] -16.1% | response [11] -9.38% | binding (% of control) [12] 102% | efflux inhibition (fraction of control) [13] -0.28 | inhibition [14] 12% | differentiation response [15] -13.1%

O=C1OC(c2ccc(O)cc2)(c2ccc(O)cc2)c2ccccc21
inactive: percent of DMSO control GFP [1] 97.1% | GFP response vs DMSO [2] 102% | percent response of DMSO control [3] 101% | GFP response vs DMSO [4] 103% | GFP response, % of DMSO [5] 100% | vesicle binding response [6] 180% | inhibition [7] 9.09% | superoxide response (% of plate) [8] 99.3% | aptamer binding inhibition [9] 1% | inhibition [16] 28% | response [11] -0.84% | binding (% of control) [12] 103% | efflux inhibition (fraction of control) [13] -0.12 | inhibition [14] 6% | differentiation response [15] -24.4%
62.5%: double positive events [6]

O=C(NCCCCCc1nc2ccccc2[nH]1)c1ccccc1Cl
active: efflux inhibition (fraction of control) [13] 0.69
62.5%: double positive events [6]
inactive: percent of DMSO control GFP [1] 101% | GFP response vs DMSO [2] 107% | percent response of DMSO control [3] 98.6% | GFP response vs DMSO [4] 95.9% | GFP response, % of DMSO [5] 103% | vesicle binding response [6] 124% | inhibition [7] -7.79% | superoxide response (% of plate) [8] 102% | aptamer binding inhibition [9] 3% | response [10] 25.8% | response [11] -2.36% | binding (% of control) [12] 109% | inhibition [14] 6% | differentiation response [15] 10.1%

Nc1nc2c(ncn2COC(CO)CO)c(=O)[nH]1
60.3%: double positive events [6]
inactive: percent of DMSO control GFP [1] 97.3% | GFP response vs DMSO [2] 106% | percent response of DMSO control [3] 96.4% | GFP response vs DMSO [4] 125% | GFP response, % of DMSO [5] 119% | vesicle binding response [6] 212% | inhibition [7] -11.3% | superoxide response (% of plate) [8] 106% | aptamer binding inhibition [9] -6% | response [10] -20.9% | inhibition [16] -16.5% | response [11] -2.35% | binding (% of control) [12] 98% | inhibition [14] 5% | differentiation response [15] -10.9%

O=C1C=CC(=O)C(C2=C3C(=O)N(CCc4ccccc4)CC(=O)N3CCC2)=C1
42.5%: double positive events [6]
inactive: percent of DMSO control GFP [1] 106% | GFP response vs DMSO [2] 103% | percent response of DMSO control [3] 102% | GFP response vs DMSO [4] 94.3% | GFP response, % of DMSO [5] 104% | vesicle binding response [6] 92.7% | inhibition [7] -30.1% | superoxide response (% of plate) [8] 115% | aptamer binding inhibition [9] 3% | inhibition [16] 12% | response [11] -0.59% | binding (% of control) [12] 101% | efflux inhibition (fraction of control) [13] -0.28 | inhibition [14] 8% | differentiation response [15] -18%

COc1ccc2c(c1)C(=O)CC(c1ccccc1F)O2 (stereo not given)
active: efflux inhibition (fraction of control) [13] 0.44
62%: double positive events [6]
inactive: percent of DMSO control GFP [1] 95.8% | GFP response vs DMSO [2] 103% | percent response of DMSO control [3] 93.9% | GFP response vs DMSO [4] 92.3% | GFP response, % of DMSO [5] 87% | vesicle binding response [6] 135% | inhibition [7] 10% | superoxide response (% of plate) [8] 97% | aptamer binding inhibition [9] 0% | inhibition [16] 21.8% | response [11] -0.49% | binding (% of control) [12] 94.1% | inhibition [14] -46% | differentiation response [15] -11.5%

CC(C)CN1CC(C(=O)O)CC1=O (stereo not given)
56%: double positive events [6]
inactive: percent of DMSO control GFP [1] 96.1% | GFP response vs DMSO [2] 101% | percent response of DMSO control [3] 96% | GFP response vs DMSO [4] 104% | GFP response, % of DMSO [5] 102% | vesicle binding response [6] 66.5% | inhibition [7] 1.12% | superoxide response (% of plate) [8] 102% | aptamer binding inhibition [9] 0% | response [10] -5.23% | response [11] -1.05% | binding (% of control) [12] 104% | efflux inhibition (fraction of control) [13] -0.57 | inhibition [14] 4% | differentiation response [15] 5.73%

CCOC(=O)C1=C(N)Oc2c(oc(CO)cc2=O)C1c1ccc(F)c(F)c1 (stereo not given)
56.7%: double positive events [6]
inactive: percent of DMSO control GFP [1] 99.1% | GFP response vs DMSO [2] 101% | percent response of DMSO control [3] 99.8% | GFP response vs DMSO [4] 94.3% | GFP response, % of DMSO [5] 97.3% | vesicle binding response [6] 213% | inhibition [7] 9.09% | superoxide response (% of plate) [8] 98% | aptamer binding inhibition [9] 1% | inhibition [16] 42.8% | response [11] -11.2% | binding (% of control) [12] 104% | efflux inhibition (fraction of control) [13] 0.03 | inhibition [14] 2% | differentiation response [15] -18%
